Composite z-score and z-score data for 6 compounds are collected here from PubChem BioAssay.

Active and inactive are the calls of the source.

Assay [1] concerns PRMT1 (protein arginine N-methyltransferase 1). The experiment in a line: PRMT1 binders on small-molecule microarrays, primary screen, biochemical, small-molecule microarray, 635 nm fluorescence (AID 1088).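 Also: binding of Prmt1 protein to compounds spotted on small-molecule microarray slides.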 To be noted: small-molecule microarray binding, higher = more signal.
Assay [2] in a line: yeast growth modulation, basal conditions, primary screen, YJM789 clinical isolate, OD600, 24 h (AID 1089).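 Also: growth of clinical yeast isolate S. cerevisiae YJM 789 seeded 1000 cells per well; test concentration not given here.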 To be noted: S. cerevisiae YJM789 growth, higher = more signal, called active from +8 up or from −8 down.
Assay [3] is described as follows: fission yeast growth modulation, primary screen, strain 972, OD600, 24 h, no modulator (AID 1090).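 Also: basal condition with compound alone and no growth modifier present; test concentration not given here.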 To be noted: S. pombe 972 growth, higher = more signal, called active from +8 up or from −8 down.
Assay [4] can be described thus: S. cerevisiae growth modulation with rapamycin, primary screen, strain BY4716, OD600, 96 h (AID 1091). Also: test concentration not given here. To be noted: higher = more signal, called active from +8 up or from −8 down.
Assay [5] has as its target Torsin-1A-interacting protein 2 (Homo sapiens) (UniProt Q8NFQ8). The experiment in a line: LULL1 binders on small-molecule microarray, primary screen, cell lysate, human LULL1 lysate, 635/667 nm fluorescence (AID 1092).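 Also: probe is lysate of COS7 cells overexpressing human LULL1; score merges per-feature 667 nm fluorescence with signal-to-noise.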 To be noted: hLULL1 lysate binding, 635 nm fluorescence, higher = more signal.
Assay [6] is described as follows: E. coli growth modulation, two-sided OD650, primary screen, E. coli filamentation project, strain DRC41, 24 h (AID 1093).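 Also: MC1000 strain lacking acrAB efflux and sulA so SOS filamentation is blocked; test concentration not given here.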 To be noted: OD650, 24 h, higher = more signal, called active from +8 up or from −8 down.
Assay [7] in a line: small-molecule microarray binders of probe aLefty2, primary screen, biochemical, biotinylated probe, 635/667 nm fluorescence (AID 1094).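 Also: score merges spot fluorescence near 667 nm with spot signal-to-noise ratio.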 To be noted: higher = more signal.
For assay [8], the system named is Noggin (protein binding on small-molecule microarray). The assay can be described thus: Noggin binders on small-molecule microarray, primary screen, biochemical, 635/667 nm fluorescence (AID 1095).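 Also: score merges 667 nm feature fluorescence with signal to noise over triplicate slides.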 To be noted: 635 nm fluorescence, higher = more signal.
For assay [9], the target named is Neurogenic locus notch homolog protein 3 (Homo sapiens) (UniProt Q9UM47). The assay can be described thus: NOTCH3 binders on small-molecule microarray, primary screen, biochemical, 635/667 nm fluorescence (AID 1096). To be noted: NOTCH3 binding, 635 nm fluorescence, higher = more signal.
Neurogenic locus notch homolog protein 3 (Homo sapiens), sequence (Q9UM47 whole entry, looked up): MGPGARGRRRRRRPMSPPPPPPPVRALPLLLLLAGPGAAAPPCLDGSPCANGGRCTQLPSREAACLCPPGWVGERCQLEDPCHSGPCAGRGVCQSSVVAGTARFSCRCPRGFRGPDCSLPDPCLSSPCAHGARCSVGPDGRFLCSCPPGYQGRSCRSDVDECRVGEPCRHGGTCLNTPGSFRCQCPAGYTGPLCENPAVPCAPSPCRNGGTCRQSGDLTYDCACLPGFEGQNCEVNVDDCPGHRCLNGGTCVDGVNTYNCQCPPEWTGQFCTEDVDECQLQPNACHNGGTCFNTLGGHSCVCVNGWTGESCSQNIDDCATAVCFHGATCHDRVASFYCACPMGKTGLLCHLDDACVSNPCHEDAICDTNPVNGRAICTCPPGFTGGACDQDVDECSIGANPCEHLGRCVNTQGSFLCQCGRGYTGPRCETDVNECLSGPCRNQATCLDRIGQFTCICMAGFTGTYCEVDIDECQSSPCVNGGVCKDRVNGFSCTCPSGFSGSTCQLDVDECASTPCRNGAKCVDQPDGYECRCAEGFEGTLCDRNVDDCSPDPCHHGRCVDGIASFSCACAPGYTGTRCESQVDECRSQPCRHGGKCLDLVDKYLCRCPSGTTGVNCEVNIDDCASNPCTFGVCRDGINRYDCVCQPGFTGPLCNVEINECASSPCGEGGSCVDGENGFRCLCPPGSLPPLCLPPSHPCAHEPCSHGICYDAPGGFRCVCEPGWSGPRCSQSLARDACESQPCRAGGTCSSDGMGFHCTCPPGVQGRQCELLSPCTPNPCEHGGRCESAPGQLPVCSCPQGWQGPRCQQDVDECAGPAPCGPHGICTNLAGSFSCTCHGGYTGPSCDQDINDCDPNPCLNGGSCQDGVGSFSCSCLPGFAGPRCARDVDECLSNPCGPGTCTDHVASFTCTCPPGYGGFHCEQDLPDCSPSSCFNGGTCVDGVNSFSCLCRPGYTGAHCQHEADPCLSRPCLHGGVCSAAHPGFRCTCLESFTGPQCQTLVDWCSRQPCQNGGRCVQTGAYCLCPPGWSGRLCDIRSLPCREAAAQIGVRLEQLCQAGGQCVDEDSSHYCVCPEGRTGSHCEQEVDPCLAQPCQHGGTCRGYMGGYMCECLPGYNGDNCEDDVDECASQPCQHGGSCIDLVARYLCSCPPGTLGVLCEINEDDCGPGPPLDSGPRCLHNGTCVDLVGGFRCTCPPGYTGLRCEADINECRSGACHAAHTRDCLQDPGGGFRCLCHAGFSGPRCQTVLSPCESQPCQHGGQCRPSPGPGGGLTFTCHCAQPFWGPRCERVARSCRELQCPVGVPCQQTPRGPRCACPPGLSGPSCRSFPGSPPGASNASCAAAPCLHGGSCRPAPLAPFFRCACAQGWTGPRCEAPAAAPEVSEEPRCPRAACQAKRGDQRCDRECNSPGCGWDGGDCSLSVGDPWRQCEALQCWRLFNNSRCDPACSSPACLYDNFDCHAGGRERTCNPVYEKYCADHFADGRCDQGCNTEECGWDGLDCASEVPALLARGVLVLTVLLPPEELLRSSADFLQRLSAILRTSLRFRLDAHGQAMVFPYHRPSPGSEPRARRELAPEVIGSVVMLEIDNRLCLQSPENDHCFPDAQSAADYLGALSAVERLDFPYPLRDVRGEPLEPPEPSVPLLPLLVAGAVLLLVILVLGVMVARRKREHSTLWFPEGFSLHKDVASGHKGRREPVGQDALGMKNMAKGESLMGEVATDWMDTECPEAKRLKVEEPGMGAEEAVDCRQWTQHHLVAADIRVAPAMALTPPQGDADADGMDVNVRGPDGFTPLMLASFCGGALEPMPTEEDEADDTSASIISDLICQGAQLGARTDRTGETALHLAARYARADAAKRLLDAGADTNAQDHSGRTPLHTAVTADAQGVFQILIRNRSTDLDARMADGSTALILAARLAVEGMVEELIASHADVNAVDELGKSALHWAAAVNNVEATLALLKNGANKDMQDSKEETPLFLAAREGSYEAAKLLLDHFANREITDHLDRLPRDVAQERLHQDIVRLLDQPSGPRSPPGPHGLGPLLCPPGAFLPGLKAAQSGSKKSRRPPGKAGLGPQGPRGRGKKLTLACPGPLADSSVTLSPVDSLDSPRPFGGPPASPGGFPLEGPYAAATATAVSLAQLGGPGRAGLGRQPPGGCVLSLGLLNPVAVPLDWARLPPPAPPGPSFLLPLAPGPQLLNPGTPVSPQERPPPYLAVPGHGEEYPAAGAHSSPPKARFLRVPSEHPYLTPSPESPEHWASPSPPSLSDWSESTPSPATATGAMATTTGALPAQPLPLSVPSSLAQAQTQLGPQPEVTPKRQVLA
Assay [10] is described as follows: small-molecule microarray binders of probe aEGFR, primary screen, biochemical, biotinylated probe, 635/667 nm fluorescence (AID 1097).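 Also: probe is a biotinylated anti-EGFR antibody binding compounds printed on slides; score combines fluorescence near 667 nm and signal to noise of each spot.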 To be noted: higher = more signal.

Torsin-1A-interacting protein 2 (Homo sapiens), sequence (Q8NFQ8 whole entry, looked up): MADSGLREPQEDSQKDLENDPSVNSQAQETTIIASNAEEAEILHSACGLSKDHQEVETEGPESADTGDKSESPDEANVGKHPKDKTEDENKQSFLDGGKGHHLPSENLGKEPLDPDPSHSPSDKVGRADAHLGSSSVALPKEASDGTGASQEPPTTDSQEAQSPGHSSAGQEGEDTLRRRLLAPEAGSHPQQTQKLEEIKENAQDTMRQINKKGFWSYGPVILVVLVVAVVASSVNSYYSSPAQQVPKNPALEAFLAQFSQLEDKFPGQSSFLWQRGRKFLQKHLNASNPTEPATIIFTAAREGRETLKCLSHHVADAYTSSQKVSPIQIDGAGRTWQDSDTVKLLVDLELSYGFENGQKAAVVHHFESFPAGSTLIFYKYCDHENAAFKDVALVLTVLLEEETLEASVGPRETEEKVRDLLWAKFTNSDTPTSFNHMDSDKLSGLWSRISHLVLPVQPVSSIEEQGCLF

On to `COC(=O)[C@@]1(Cc2ccc(OC)cc2)[C@H]2c3cc(C(=O)N(C)C)[nH]c3C[C@H]2CN1C(=O)c1ccccc1`, for which the composite z-score in assay [1] was -0.614; in assay [5], 0.982; in [7], 0.096; in [8], -0.337; in assay [9], 0.201; in assay [10], -0.0594. The z-score was 0.0372 (inactive) in assay [2], 1.15 (inactive) in assay [3], 0.0745 (inactive) in [4] and 0.0515 (inactive) in [6].
Turning to `O=C(NCC(O)CO)[C@@]1(CCS(=O)(=O)c2ccccc2)N=C(c2ccc(OCCCO)cc2)O[C@H]1c1ccccc1` (stereo not given in full), the composite z-score was 0.845 in assay [1]; 3.56 in assay [5]; 0.471 in [7]; -0.562 in assay [8]; -0.196 in assay [9]; 0.144 in assay [10]. Also, the z-score was -0.717 (inactive) in assay [2], -0.908 (inactive) in assay [3], -0.163 (inactive) in assay [4] and -0.328 (inactive) in [6].
Regarding `CC(C)OC(=O)CC(=O)CC(O)c1cccc([N+](=O)[O-])c1` (stereo not given), the composite z-score in [1] was 1.09; in assay [5], 1.64; in assay [7] it was -0.186; in assay [8], -0.164; in assay [9] it was 0.83; in assay [10], -0.0215. Further, the z-score in assay [2] is -4.2 (inactive); in assay [3], -1.84 (inactive); in assay [4], -2.74 (inactive); in [6] it was 0.305 (inactive).
As to `CC(C)N1C(=O)C[C@@](C(=O)NCCN2CCOCC2)(c2ccc([N+](=O)[O-])cc2)[C@H]1c1ccc(CO)cc1`, the composite z-score in assay [1] was 0.266; in assay [5] it was 3.61; in [7], -0.001; in [8] it was 0.193; in [9], -0.958; in assay [10] it was -0.228. In addition, the z-score was -1.77 (inactive) in assay [2], -0.274 (inactive) in assay [3], -1.76 (inactive) in assay [4] and 0.214 (inactive) in assay [6].
Consider `CC(C)(C)N1CC=CC23O[C@@H]4/C=C\CCCOC(=O)C4[C@H]2C(=O)N(CCCO)[C@@H]3C1=O` (stereo not given in full), for which the composite z-score in [1] was 0.477; in assay [5], 1.11; in assay [7], -0.279; in assay [8], -0.877; in assay [9] it was 0.0017; in assay [10], -0.129. In addition, the z-score in assay [2] was -1.01 (inactive); in [3] it was 0.0214 (inactive); in assay [4], -0.766 (inactive); in assay [6], -0.282 (inactive).
In the case of `COCCOC(=O)N1C(=O)[C@@]2(c3ccccc31)[C@H](C(=O)N1CCN(c3ncccn3)CC1)[C@H]1C(=O)O[C@H](c3ccccc3)[C@H](c3ccccc3)N1[C@@H]2c1ccccc1OCCO`, the composite z-score in [1] is 1.49; in [5], 2.61; in assay [7], -0.0366; in [8] it was 1.18; in assay [9] it was 1.07; in [10], -0.067. The z-score in [2] was 1.13 (inactive); in assay [3] it was 0.185 (inactive); in assay [4], 7.39 (inactive); in [6], 1.97 (inactive).
